Experimental data: PubChem BioAssay (NCATS)
Inconclusive results are not listed. The source made the active and inactive calls. Unless noted, calls come from the whole dose curve; as a rule, active = well fitted curve in the direction sought with a large enough effect; inconclusive = small, poorly fitted or top-dose-only effect, or another doubt; inactive = no such curve, though single readings can be large; an effect the other way counts as inactive or inconclusive.

How the values were obtained:
[1] = target: Hexokinase-4 (Homo sapiens) + Glucokinase regulatory protein (Homo sapiens) (UniProt P35557+Q14397); experiment: qHTS assay for inhibitors of recombinant human GCK-GKRP interaction: HTRF assay (AID 743207);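 note: 0% = DMSO with GCK present and -100% = DMSO wells lacking GCK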
Hexokinase-4 (Homo sapiens) + Glucokinase regulatory protein (Homo sapiens), sequence (P35557 whole entry, looked up): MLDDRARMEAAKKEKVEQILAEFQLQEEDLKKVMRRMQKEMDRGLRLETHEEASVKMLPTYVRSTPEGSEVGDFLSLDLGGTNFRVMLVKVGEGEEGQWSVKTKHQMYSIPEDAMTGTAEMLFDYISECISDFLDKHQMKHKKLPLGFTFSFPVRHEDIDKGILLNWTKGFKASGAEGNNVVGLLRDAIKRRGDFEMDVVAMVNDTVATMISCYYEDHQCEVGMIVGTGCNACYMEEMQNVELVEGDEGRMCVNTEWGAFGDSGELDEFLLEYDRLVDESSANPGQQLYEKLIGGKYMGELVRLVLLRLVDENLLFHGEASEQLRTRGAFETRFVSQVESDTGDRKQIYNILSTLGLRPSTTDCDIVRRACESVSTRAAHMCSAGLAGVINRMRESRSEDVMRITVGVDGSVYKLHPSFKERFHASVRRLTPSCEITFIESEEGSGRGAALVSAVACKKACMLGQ
Hexokinase-4 (Homo sapiens) + Glucokinase regulatory protein (Homo sapiens), sequence (Q14397 whole entry, looked up): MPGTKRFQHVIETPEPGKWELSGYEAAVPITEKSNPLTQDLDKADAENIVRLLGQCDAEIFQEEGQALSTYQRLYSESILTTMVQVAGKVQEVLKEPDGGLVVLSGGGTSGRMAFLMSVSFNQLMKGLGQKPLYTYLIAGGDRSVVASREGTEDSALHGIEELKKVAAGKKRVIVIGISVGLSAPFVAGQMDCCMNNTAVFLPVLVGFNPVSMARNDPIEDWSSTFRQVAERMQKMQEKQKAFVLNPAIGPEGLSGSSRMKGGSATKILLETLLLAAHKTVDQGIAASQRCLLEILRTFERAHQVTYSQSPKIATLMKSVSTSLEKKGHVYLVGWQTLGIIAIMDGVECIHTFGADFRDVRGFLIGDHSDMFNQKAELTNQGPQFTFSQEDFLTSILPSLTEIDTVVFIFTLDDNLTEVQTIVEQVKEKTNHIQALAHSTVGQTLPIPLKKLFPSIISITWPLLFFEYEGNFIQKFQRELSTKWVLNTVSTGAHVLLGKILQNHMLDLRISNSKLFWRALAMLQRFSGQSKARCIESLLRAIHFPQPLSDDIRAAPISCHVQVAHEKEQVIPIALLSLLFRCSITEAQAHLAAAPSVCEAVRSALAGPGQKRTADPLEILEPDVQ
Procedure, shortened: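 HTRF binding of 5 nM GST-GCK and 5 nM FLAG-GKRP with 2 uM S6P in pH 7.1 Hepes buffer (MgCl2, KCl, DTT, Tween 20, BSA). Anti-FLAG XL665 and anti-GST donor added, 60 min at room temperature; 665/615 nm read, normalized to with- and without-GCK controls.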

[2] = qHTS assay for measurement of the activity of small molecule inhibitors on Zika virus induced Caspase-3 activity in human iPSC derived neural progenitor cells (hNPCs) (AID 1224857); note: % of control where 0% means no effect; nearly all actives have a fitted effect of over 65% in size
Procedure, shortened: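 Caspase-3/7 induction by a 6-hour ZIKV infection was quantified with a luminescent Caspase-Glo 3/7 reagent incubated 30 minutes at room temperature. Compounds were preincubated with hNPCs for 1 hour; inhibition was calculated against uninfected and infected control wells.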

[3] = qHTS assay for measurement of the activity of small molecule inhibitors on Zika virus induced Caspase-3 activity in human astrocytoma cells (AID 1224859);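 note: plate controls were ZIKV-infected untreated cells for no effect and uninfected cells for full effect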
Procedure, shortened: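 In SNB-19 cells plated at 250 cells/well and grown 16-20 h, compounds were applied 1 h before ZIKV (2 FFU/cell). Six hours later caspase-3/7 luminescence was recorded.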

[4] = target: Atrial natriuretic peptide receptor 1 (Homo sapiens) (UniProt P16066); experiment: Natriuretic polypeptide receptor (hNpr1) antagonism - Pilot screen (AID 1347049; calls by dose curve;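 note: HEK293 cells with hNpr1 and GloSensor cGMP luciferase stimulated by 0.1 nM hNppA; agonist-evoked cGMP luminescence read 20 min after hNppA addition; % is set by controls: 0 for no effect and ±100 for the full control effect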)
Atrial natriuretic peptide receptor 1 (Homo sapiens), sequence (P16066 whole entry, looked up): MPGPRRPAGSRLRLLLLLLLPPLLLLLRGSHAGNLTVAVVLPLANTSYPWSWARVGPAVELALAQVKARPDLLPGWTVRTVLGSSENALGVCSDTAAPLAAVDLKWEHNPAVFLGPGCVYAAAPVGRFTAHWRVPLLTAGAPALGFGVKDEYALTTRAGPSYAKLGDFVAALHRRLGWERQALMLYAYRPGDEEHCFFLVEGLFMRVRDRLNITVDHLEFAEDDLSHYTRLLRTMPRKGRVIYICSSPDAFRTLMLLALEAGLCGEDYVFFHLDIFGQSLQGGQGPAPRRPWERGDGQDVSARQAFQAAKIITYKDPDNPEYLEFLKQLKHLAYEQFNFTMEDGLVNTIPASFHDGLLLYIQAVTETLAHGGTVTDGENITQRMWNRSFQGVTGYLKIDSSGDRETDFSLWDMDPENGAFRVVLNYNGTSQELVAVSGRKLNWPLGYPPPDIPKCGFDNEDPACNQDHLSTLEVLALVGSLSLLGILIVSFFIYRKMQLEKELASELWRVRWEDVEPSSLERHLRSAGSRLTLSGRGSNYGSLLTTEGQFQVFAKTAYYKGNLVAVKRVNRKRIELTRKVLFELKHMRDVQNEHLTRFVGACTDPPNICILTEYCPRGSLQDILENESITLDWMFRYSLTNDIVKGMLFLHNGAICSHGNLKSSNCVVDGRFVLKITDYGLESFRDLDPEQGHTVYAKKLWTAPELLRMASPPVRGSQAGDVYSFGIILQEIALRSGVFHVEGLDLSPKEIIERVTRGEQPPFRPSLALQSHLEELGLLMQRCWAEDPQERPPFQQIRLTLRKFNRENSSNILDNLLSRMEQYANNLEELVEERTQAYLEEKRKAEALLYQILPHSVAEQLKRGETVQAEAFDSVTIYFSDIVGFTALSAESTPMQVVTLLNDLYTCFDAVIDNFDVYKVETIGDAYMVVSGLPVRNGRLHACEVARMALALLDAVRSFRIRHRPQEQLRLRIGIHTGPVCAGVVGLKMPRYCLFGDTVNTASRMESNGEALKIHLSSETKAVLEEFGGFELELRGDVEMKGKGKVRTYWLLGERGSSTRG
Procedure, shortened: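 Receptor antagonism read as cGMP-dependent luminescence in hNpr1/pGS-40F HEK293 cells: pre-read after 30 min compound exposure, post-read 20 min after hNppA agonist at 0.1 nM final, all at room temperature, protected from light; A-71915 titration as control.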

[5] = target: Atrial natriuretic peptide receptor 2 (Homo sapiens) (UniProt P20594); experiment: Natriuretic polypeptide receptor (hNpr2) antagonism - Pilot subtype selectivity assay (AID 1347050; calls by dose curve; note: % is set by controls: 0 for no effect and ±100 for the full control effect)
Atrial natriuretic peptide receptor 2 (Homo sapiens), sequence (P20594 whole entry, looked up): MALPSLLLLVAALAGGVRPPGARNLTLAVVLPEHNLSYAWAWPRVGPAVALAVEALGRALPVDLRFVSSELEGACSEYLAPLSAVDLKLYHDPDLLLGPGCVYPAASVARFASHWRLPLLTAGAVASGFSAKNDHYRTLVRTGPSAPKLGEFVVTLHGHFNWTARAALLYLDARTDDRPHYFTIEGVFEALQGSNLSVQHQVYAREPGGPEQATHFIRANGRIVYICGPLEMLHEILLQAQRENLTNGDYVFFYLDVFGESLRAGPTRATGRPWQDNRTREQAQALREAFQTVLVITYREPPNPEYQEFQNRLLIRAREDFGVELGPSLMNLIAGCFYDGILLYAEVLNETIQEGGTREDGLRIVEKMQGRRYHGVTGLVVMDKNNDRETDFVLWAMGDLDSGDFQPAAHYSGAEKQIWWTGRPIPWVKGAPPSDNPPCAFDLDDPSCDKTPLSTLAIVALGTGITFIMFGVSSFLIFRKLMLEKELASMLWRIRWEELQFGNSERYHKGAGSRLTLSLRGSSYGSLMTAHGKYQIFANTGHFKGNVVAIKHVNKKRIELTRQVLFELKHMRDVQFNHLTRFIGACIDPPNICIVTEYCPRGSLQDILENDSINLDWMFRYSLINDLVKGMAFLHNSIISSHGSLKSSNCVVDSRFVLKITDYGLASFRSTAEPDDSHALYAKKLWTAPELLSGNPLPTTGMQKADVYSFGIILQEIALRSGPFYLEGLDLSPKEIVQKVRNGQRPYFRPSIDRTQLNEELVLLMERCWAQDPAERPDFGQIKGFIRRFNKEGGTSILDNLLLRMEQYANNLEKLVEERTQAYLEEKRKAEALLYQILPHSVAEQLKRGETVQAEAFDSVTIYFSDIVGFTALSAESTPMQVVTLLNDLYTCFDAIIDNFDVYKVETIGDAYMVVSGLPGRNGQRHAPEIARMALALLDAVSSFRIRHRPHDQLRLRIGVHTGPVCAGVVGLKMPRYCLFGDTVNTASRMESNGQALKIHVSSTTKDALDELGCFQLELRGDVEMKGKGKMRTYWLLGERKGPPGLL
Procedure, shortened: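 Antagonist mode: compounds (LOPAC1280, seven 1:5 dilutions) added 30 min before 1 nM hNppC stimulation of hNpr2-HEK293 cGMP-sensor cells; luminescence read before and 20 min after agonist at ambient temperature.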

[6] = NS1 protein of Zika virus - qHTS assay to identify small molecule inhibitors in human HEK 293 cells (AID 1347053);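 note: plate controls were infected untreated cells for no effect and uninfected cells for full effect; nearly all actives have a fitted effect of over 55% in size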
Procedure, shortened: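 In this cell-based screen, HEK 293 cultures received compound for one hour before Zika MR766 at MOI = 0.5. NS1 was quantified 24 hours later by TR-FRET, normalized to virus-free wells and infected wells.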

[7] = qHTS Assay for Identifying Gametocytocidal Compounds (AID 743244); note: potency is the fitted concentration of half-maximal effect;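 for max response: % is set by controls: 0 for no effect and ±100 for the full control effect; actives lower the fluorescent signal which means gametocytes are killed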; conditions: P. falciparum 3D7 stage III-V gametocytes, alamarBlue, 72 h; max response: stronger effect = lower value
Procedure, shortened: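 Late gametocytes (III–V), P. falciparum 3D7; 72 h drug, then 24 h alamarBlue; resazurin reduction read by fluorescence.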

[8] = qHTS profiling of the MIPE4 collection as inhibitors of Plasmodium falciparum (DD2) proliferation (AID 743345; call rule not given here); conditions: P. falciparum Dd2 in erythrocytes, SYBR Green DNA, 72 h; at 28.5 µM (top of the series)
Procedure, shortened: (§1)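 Parasite DNA was quantified by SYBR Green I fluorescence (ex 485, em 535 nm) after overnight lysis in saponin/Triton buffer at room temperature. Cultures at 0.3% parasitemia and 2.5% hematocrit were first exposed to compound for 72 h at 37 C; signals were normalised to artemisinin (0.29 uM) and vehicle wells.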

[9] = qHTS profiling of the MIPE4 collection as inhibitors of Plasmodium falciparum (HB3) proliferation (AID 743347; call rule not given here;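 note: plate controls were DMSO vehicle wells for no effect and artemisinin wells for full effect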); conditions: P. falciparum HB3 in erythrocytes, SYBR Green DNA, 72 h; at 28.5 µM (top of the series)
Procedure, shortened: as §1

[10] = qHTS assay to identify small molecule inhibitors of chordoma cells - UCH-1 (AID 1259355); note: % is set by controls: 0 for no effect and ±100 for the full control effect; nearly all actives have a fitted effect of over 55% in size
Procedure, shortened: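 800 cells/well, overnight attach; compounds pinned at 15 concs, then auranofin/camptothecin/doxorubicin/rubitecan/topotecan combo added; 48hr 37 C, 5% CO2; CellTiter-Glo, 30min RT, luminescence.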

[11] = qHTS assay to identify small molecule inhibitors of chordoma cells - UCH-2 (AID 1259356); note: % is set by controls: 0 for no effect and ±100 for the full control effect
[12] = P-glycoprotein substrates identified in KB-8-5-11 adenocarcinoma cell line, qHTS therapeutic library screen (AID 1346987); note: nearly all actives have a fitted effect of over 65% in size
Procedure, shortened: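 Human cervical adenocarcinoma KB-8-5-11 cells, selected in colchicine to over-express P-gp and assayed without it, were exposed for 72 h to titrated compounds. An ATP-based luminescent viability signal gave AC50.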

[13] = Natriuretic polypeptide receptor (hNpr1) antagonism - Pilot counterscreen GloSensor control cell line (AID 1347045; calls by dose curve; note: % is set by controls: 0 for no effect and ±100 for the full control effect)
Procedure, shortened: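 The SNP-driven cGMP luminescence signal (50 uM, 20 min, room temperature) was measured in GloSensor HEK293 control cells. Compounds were tested as a LOPAC titration series and preincubated for 30-50 min.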

[14] = qHTS assay for cell viability of the p53RE-bla HCT-116 cell line (AID 743292); note: % is set by controls: 0 for no effect and ±100 for the full control effect; nearly all actives have a fitted effect of over 55% in size
Procedure, shortened: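 CellSensor p53RE-bla HCT-116 cells, 4,000/well, preincubated 5 h at 37 C, then exposed to compounds in DMSO for 16 h at 37 C. Viability read as CellTiter-Glo luminescence (intracellular ATP) after 30 min at room temperature.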

[15] = P-glycoprotein substrates identified in KB-3-1 adenocarcinoma cell line, qHTS therapeutic library screen (AID 1346986); note: % is set by controls: 0 for no effect and ±100 for the full control effect; nearly all actives have a fitted effect of over 60% in size
Procedure, shortened: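 Dose-response cytotoxicity, KB-3-1 vs P-gp-high KB-8-5-11, no colchicine in assay medium. Read: CellTiter-Glo at 72 h.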

Cc1o[nH]c(=O)c1CC(N)C(=O)O (stereo not given)
inactive: outcome [1] | Potency [2] | outcome [3] | Potency [4] | Potency [5] | outcome [6]

CC1(C(=O)O)C2CCC(O2)C1(C)C(=O)O (stereo not given)
inactive: outcome [1] | max response [7] -9.57% | Potency [2] | outcome [3] | Potency [4] | Potency [5]

C[N+]1(C)[C@@H]2CC(OC(=O)[C@H](CO)c3ccccc3)C[C@H]1[C@H]1O[C@@H]12 (stereo not given in full)
86.8%: growth, % of control [9]
inactive: Potency [2]
91.7%: parasite growth remaining, % of DMSO control (lower = more inhibition) [8]

CC(C)[C@@]1(NC(=O)[C@@H]2C[C@@H]3c4cccc5[nH]cc(c45)C[C@H]3N(C)C2)O[C@@]2(O)[C@@H]3CCCN3C(=O)[C@H](Cc3ccccc3)N2C1=O
inactive: outcome [3] | Potency [10] | Potency [11] | Potency [12] | Potency [13] | Potency [4] | Potency [5]
active: Potency [7] 5.01 µM

CNc1ccc2oc(C[C@H]3O[C@@]4(CC[C@H]3C)O[C@H]([C@H](C)C(=O)c3ccc[nH]3)[C@H](C)C[C@H]4C)nc2c1C(=O)O
active: Potency [7] 2.35 µM
inactive: outcome [1] | Potency [2] | outcome [3] | Potency [4] | Potency [5]

O=c1ccc2[nH]cc(C3=CCNCC3)c2[nH]1
inactive: Potency [2] | outcome [6]

Nc1cc2c(ncn2CCOCP(=O)(O)O)c(=O)[nH]1
inactive: Potency [2] | outcome [6]

NC(=O)COc1c(F)cc(SCCNS(=O)(=O)c2ccccc2)cc1F
inactive: outcome [1] | max response [7] 9.54% | Potency [2] | outcome [3] | Potency [4] | Potency [5] | outcome [6]

C[N+]1(C)CCc2cc3c(cc2[C@H]1[C@@H]1OC(=O)c2c1ccc1c2OCO1)OCO3
inactive: outcome [1] | max response [7] 19.2% | Potency [2] | outcome [3] | Potency [4] | Potency [5] | outcome [6]

C=CCN1CCC23c4c5ccc(O)c4O[C@H]2C(=O)CC[C@@]3(O)C1C5 (stereo not given in full)
inactive: outcome [1] | max response [7] 7.07% | Potency [2] | outcome [3] | Potency [4] | Potency [5] | outcome [6]

NC(C(=O)O)c1cc(=O)[nH]o1 (stereo not given)
inactive: max response [7] 7.64% | Potency [2] | outcome [3] | Potency [4] | Potency [5] | outcome [6]

Nc1ccc(CCN2CCN(c3cccc(C(F)(F)F)c3)CC2)cc1
inactive: outcome [1] | max response [7] 14.5% | Potency [2] | outcome [3] | Potency [4] | Potency [5] | outcome [6]

O=C(NC1CN2CCC1CC2)c1cc2ccoc2cn1 (stereo not given)
inactive: Potency [2] | outcome [6]

O=C1C=CC(=O)C=C1
inactive: outcome [1] | max response [7] 4.21% | Potency [14] | Potency [2] | outcome [3] | Potency [4] | Potency [5] | outcome [6]

N#CCCN
inactive: max response [7] 15.8% | outcome [3] | Potency [13] | Potency [4] | Potency [5] | outcome [6]

CCCN1CCCC2Cc3[nH]ncc3CC21 (stereo not given)
inactive: Potency [10]

C/C(O)=C(\C#N)C(=O)Nc1cc(Br)ccc1Br
inactive: max response [7] -6.48% | outcome [3] | Potency [15] | Potency [12] | Potency [13] | Potency [4] | Potency [5]

CCCCCc1cc(O)c2c(c1)OC(C)(C)[C@@H]1CCC(C)=C[C@@H]21
inactive: Potency [10] | Potency [11]

CC(Cc1ccc(OCC(=O)O)cc1)NCC(O)c1cccc(Cl)c1 (stereo not given)
inactive: outcome [1] | max response [7] 16.8% | outcome [3] | Potency [13] | Potency [4] | Potency [5] | outcome [6]
